Mtb UGM inh – blocks M. tuberculosis UGM enzyme | P9WIQ1 | purified UGM, fluorescence polarization probe displacement | inhibition, % at 10 µM | 320,000 tested, 0.06% active | AID 504406; in the data active = inhibition above about 10%, passing the limit was not always enough
Target sequence (P9WIQ1 whole entry, looked up): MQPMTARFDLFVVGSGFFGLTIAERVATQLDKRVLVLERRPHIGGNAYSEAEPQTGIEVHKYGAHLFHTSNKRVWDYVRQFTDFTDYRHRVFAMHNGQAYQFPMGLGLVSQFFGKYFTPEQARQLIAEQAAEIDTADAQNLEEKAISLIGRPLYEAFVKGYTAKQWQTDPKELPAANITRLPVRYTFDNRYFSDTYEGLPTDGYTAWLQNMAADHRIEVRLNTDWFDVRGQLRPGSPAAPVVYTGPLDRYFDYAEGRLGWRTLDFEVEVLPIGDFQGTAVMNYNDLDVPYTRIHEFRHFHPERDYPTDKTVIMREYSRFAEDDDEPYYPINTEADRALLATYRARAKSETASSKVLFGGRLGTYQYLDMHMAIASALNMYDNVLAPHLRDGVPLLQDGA
GDH-TPI counter – counter-screen for M. tuberculosis FBA inhibitors: GDH-TPI coupled enzymes. GDH-TPI coupled enzyme counterscreen, NADH absorbance. inhibition, % at 4.8 µM. 360,000 tested, 1.2% active; in the data active = inhibition above about 30%
PriA SSB inh – inhibitors of Klebsiella pneumoniae PriA binding to SSB C-terminal tail; 430,000 tested, 0.6% active; AlphaScreen SSBct-PriA binding, biotinylated peptide; inhibition, % at 33 µM; in the data active = inhibition mostly above about 37%, no sharp cut-off; inactive = mostly below about 20%
FBA Mtb inh – inhibitors of M. tuberculosis fructose-bisphosphate aldolase | purified M. tuberculosis FBA, fluorescence read-out | 360,000 tested, 2.3% active | AID 588726 | inhibition, % at 1 µM; in the data active = inhibition above about 27%
Rv3671c protease – inhibitors of M. tuberculosis serine protease Rv3671c; inhibition, % at 5.96 µM; 320,000 tested, 0.048% active; in the data active = inhibition above about 38%;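 also: extracellular domain of Rv3671c used as enzyme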
Mtb bLac sens – beta-lactam sensitization of Mtb H37Rv; M. tuberculosis H37Rv growth with meropenem, percent inhibition; inhibition, % at 25 µM; 330,000 tested, 0.27% active; AID 434955; call rule not given here;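 also: growth measured after seven days incubation then overnight dye step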
Each line names hits and unclear results; the compound was inactive in the other large screens. Shown are actives, neighbours in structure and some others; about 3.2% of the full set was active somewhere.

O=C(C1=NN(c2ccccc2)C2C(=O)N(c3ccc(Cl)cc3)C(=O)C12)c1ccccc1 (centres undefined)	Mtb UGM inh 15
Cc1c(/C=N/NC(=O)c2ccc(O)cc2)c2ccccn2c1C(=O)c1ccc(F)cc1	GDH-TPI counter 31.7 (no result: PriA SSB inh)
CC(=O)c1sc2nc(-c3cccs3)cc(C(F)(F)F)c2c1N	FBA Mtb inh active
CCC(Sc1ccc2nnc(-c3ccc(F)cc3)n2n1)C(=O)O (centres undefined)	none (no result: Mtb UGM inh)
C#Cc1ccc(C(=O)Nc2cc(C(N)=O)ccc2N2CCOCC2)cc1	GDH-TPI counter 32, Mtb bLac sens inconclusive
Cc1ccccc1NC(=O)CSc1n[nH]c(-c2ccccn2)n1	PriA SSB inh 106
Cc1c(/C=N/NC(N)=O)c2ccccn2c1C(=O)c1ccncc1	GDH-TPI counter 55.8
CN(C)C(=O)Cn1cc(-c2ccc(F)cc2)cn1	PriA SSB inh 38.0 (no result: Mtb UGM inh, GDH-TPI counter, FBA Mtb inh, Rv3671c protease, Mtb bLac sens)
N#Cc1nnn2c1nc(N)c1c(Cl)cccc12	none (no result: Mtb UGM inh, GDH-TPI counter, PriA SSB inh, Rv3671c protease, Mtb bLac sens)
CCN(CC)CCC(c1ccc(N(C)C)cc1)c1c(OC)cc(OC)c2c(-c3ccccc3)cc(=O)oc12 (centres undefined)	PriA SSB inh 87
COc1ccc(C2CC(=O)C3=C(C2)Nc2ccccc2N(C(=O)C2CC2)C3c2cccnc2)cc1OC (centres undefined)	none
CC1(C)C(/C=C/C=C/C=C/C=C2\N(CCCCS(=O)(=O)O)c3ccc4ccccc4c3C2(C)C)=[N+](CCCCS(=O)(=O)[O-])c2ccc3ccccc3c21	PriA SSB inh 75
COc1cccc(NC2=Nc3cccc4cccc2c34)c1	PriA SSB inh 41
C[N+]1=C(/C=C/Nc2ccccc2Cl)C(C)(C)c2ccccc21	GDH-TPI counter 36 (no result: Mtb UGM inh)
CCc1ccc(C2=NN(c3ccc(S(N)(=O)=O)cc3)C(c3ccc(O)cc3)C2)cc1 (centres undefined)	none (no result: Mtb UGM inh, GDH-TPI counter, FBA Mtb inh, Rv3671c protease, Mtb bLac sens)
CCCc1nc2ccccc2c(=O)n1N=Cc1c(C)[nH]n(-c2ccc(C)cc2)c1=O	none (no result: Mtb UGM inh, GDH-TPI counter, FBA Mtb inh, Rv3671c protease, Mtb bLac sens)
Cc1ccc(OCC(=O)NC(CC(C)C)C(=O)O)cc1 (centres undefined)	none (no result: Mtb UGM inh, GDH-TPI counter, FBA Mtb inh, Rv3671c protease, Mtb bLac sens)
COc1cc(C=NNC(=O)Cn2cnc3c2c(=O)n(C)c(=O)n3C)ccc1O	none (no result: Mtb UGM inh, GDH-TPI counter, FBA Mtb inh, Rv3671c protease, Mtb bLac sens)
COc1ccccc1N1C(=O)C2C(C(=O)c3ccccc3)=NN(c3ccc(Br)cc3)C2C1=O (centres undefined)	Mtb UGM inh 11
COc1cccc(OCCCn2c(CN3CCOCC3)nc3ccccc32)c1	none (no result: Mtb UGM inh, GDH-TPI counter, FBA Mtb inh, Rv3671c protease, Mtb bLac sens)
CCN1CC=C2C(C#N)=C(N)C(C#N)(C#N)C(c3cc(Cl)ccc3Cl)C2C1 (centres undefined)	FBA Mtb inh 33
COc1ccc(-c2nnc(NC(=O)c3cc(C)on3)s2)cc1	GDH-TPI counter 35.2
Cc1c(CC(=O)NCCCCCC(=O)O)c(=O)oc2c(C)c3oc4c(c3cc12)CCCC4	none (no result: Rv3671c protease)
Cc1ccc(/C=C2/C(=N)N3N=C(CC(=O)N4CCCC4)SC3=NC2=O)o1	GDH-TPI counter 32.8
COc1ccc(C2CC(c3ccccc3)=NN2c2ccc(S(N)(=O)=O)cc2)cc1 (centres undefined)	FBA Mtb inh active
C=CCn1c(SCC(=O)Nc2cccc([N+](=O)[O-])c2)nc2scc(-c3ccc(C)o3)c2c1=O	none (no result: Mtb UGM inh, GDH-TPI counter, FBA Mtb inh, Rv3671c protease, Mtb bLac sens)
COc1ccc(-c2csc(NC(=O)c3ccc(S(=O)(=O)N(C)C4CCCCC4)cc3)n2)cc1	none (no result: Mtb UGM inh, GDH-TPI counter, FBA Mtb inh, Rv3671c protease, Mtb bLac sens)
Cc1nn(-c2ccccc2)c(C)c1C=NNC(=O)CSc1nc2ccccc2c(=O)n1-c1ccc(Br)cc1	none (no result: Mtb UGM inh, GDH-TPI counter, FBA Mtb inh, Rv3671c protease, Mtb bLac sens)
CCOC(=O)CSc1ccc2nnc(-c3ccccn3)n2n1	PriA SSB inh 90 (no result: Mtb UGM inh, GDH-TPI counter, FBA Mtb inh, Rv3671c protease, Mtb bLac sens)
CCOC(=O)N1CCC(NC(=O)c2ccc(Cl)cc2)CC1	none
C/C(=N\Nc1ccc(S(N)(=O)=O)cc1[N+](=O)[O-])c1ccco1	GDH-TPI counter 41 (no result: PriA SSB inh)
O=C1OC(c2cccs2)=N/C1=C\c1ccc(-c2ccccc2Cl)o1	none (no result: Mtb UGM inh, Rv3671c protease, Mtb bLac sens)
O=C(Nc1ncc2c(n1)-c1ccccc1OC2)c1ccc(F)cc1	FBA Mtb inh active
O=C(Nc1nnc(-c2ccc(Br)cc2)o1)C1COc2ccccc2O1 (centres undefined)	none (no result: Mtb UGM inh, GDH-TPI counter, FBA Mtb inh, Rv3671c protease, Mtb bLac sens)
CNC(=O)c1cc2c(s1)-c1ccccc1CC2	FBA Mtb inh active
O=C(NC1CCN(Cc2ccc(F)cc2)CC1)c1ccccc1	none
CCC(Sc1ccc2nnc(-c3ccccn3)n2n1)C(=O)O (centres undefined)	PriA SSB inh 103 (no result: Mtb UGM inh, GDH-TPI counter, FBA Mtb inh, Rv3671c protease, Mtb bLac sens)
CCCNC(=O)/C(C#N)=C1\N=C(NC(=O)c2ccco2)c2ccccc21	GDH-TPI counter 35.4
Cc1[nH]n(-c2ccccc2)c(=O)c1C=NNC(=O)c1ccccc1F	none (no result: Mtb UGM inh, GDH-TPI counter, FBA Mtb inh, Rv3671c protease, Mtb bLac sens)
CC12CCC3C(CCC4(O)CC(O)CCC34C=NO)C1(O)CCC2C1=COC(=O)C1 (centres undefined)	none (no result: Mtb UGM inh, Rv3671c protease, Mtb bLac sens)
CS(=O)(=O)Nc1ccc(C2=NN(C(=O)c3ccccc3)C(c3cccs3)C2)cc1 (centres undefined)	none
COc1ccc2c(c1)[nH]c1c(=O)n(/N=C/C3C(C)C=C(C)CC3C)c(=O)[nH]c12 (centres undefined)	none (no result: PriA SSB inh)
CC(=NNc1ccc(S(N)(=O)=O)cc1[N+](=O)[O-])c1ccco1	none (no result: Mtb UGM inh, GDH-TPI counter, FBA Mtb inh, Rv3671c protease, Mtb bLac sens)
Cc1cc(C)cc(OCCNS(=O)(=O)c2cc([N+](=O)[O-])ccc2Cl)c1	PriA SSB inh 36 (no result: Mtb UGM inh, GDH-TPI counter, FBA Mtb inh, Rv3671c protease, Mtb bLac sens)

Compound activity: PubChem BioAssay, several laboratories
